Source: PubChem BioAssay (several laboratories)
A selection: hits, their analogues and other compounds. The true share with any hit is near 3.6%.
NRP1-CendR mod: modulators of CendR peptide binding to NRP-1, primary screen, biochemical, fluorescence polarization, uHTS | Neuropilin-1 (Homo sapiens), O14786 | FAM-RPARPAR peptide binding to NRP-1 | inhibition, % at 25 µM | 360,000 tested, 0.85% active | AID 602438, 2012;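 active = inhibition or corrected inhibition above about 18%, plus a signal ratio from 0.5 to 1.5, limit read from the data, passing the limit was not always enough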
CRFBP-R2 block: antagonists of CRF-BP/CRF-R2 complex, primary screen, cell-based, HEK293, calcium dye fluorescence, uHTS; inhibition, % at 11.8 µM; CRF-induced calcium fluorescence; 350,000 tested, 0.59% active;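 active = inhibition of the ligand-induced calcium signal above about 50% at the single tested concentration, limit read from the data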
NadD block: inhibitors of S. aureus NadD, primary screen, biochemical, colorimetric, uHTS; 360,000 tested, 0.78% active; Nicotinate-nucleotide adenylyltransferase NadD (Staphylococcus aureus N315); purified NadD enzyme, colorimetric absorbance read-out; inhibition, % at 20 µM; in the data active = inhibition above about 26%
FAS TE block: FAS thioesterase domain inhibitors, primary screen, biochemical, fluorescence intensity, uHTS; 360,000 tested, 0.67% active; inhibition, % at 15 µM; Fatty acid synthase (Homo sapiens), P49327; recombinant FAS-TE, OMFH fluorogenic substrate, fluorescence endpoint;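 active = compounds whose normalised, plate-corrected inhibition of enzyme fluorescence in the single-dose primary screen is 50% or more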;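 note: 0% = DMSO with enzyme and 100% = substrate without enzyme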
Myeloid diff MLP: induction of myeloid progenitor differentiation, primary screen, cell-based, flow cytometry, MLPCN library. ER-HoxA9 myeloid progenitors, lysozyme-GFP differentiation. calls only at 10 µM. 360,000 tested, 1% active. AID 624256, 2012;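 active = normalized GFP-positive differentiation at or above the plate's own cutoff, the solvent-only control mean plus 3 SD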;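 note: cells exposed to compound for four days before flow analysis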
Numbers without * were called inactive.

For O=[N+]([O-])c1cccnc1Sc1ccc(Cl)cc1 the results were NRP1-CendR mod 5, CRFBP-R2 block 61*, NadD block -11, FAS TE block 27 and Myeloid diff MLP inactive.
For O=C(COc1ccc(Cl)cc1)NCc1nnc(SCC(=O)NCCc2ccccc2)o1 the results were NRP1-CendR mod 20*, CRFBP-R2 block 10, NadD block -6, FAS TE block 0 and Myeloid diff MLP inactive.
CCCCCCCCCOC(=O)C[n+]1csc(CCO)c1C was read as NRP1-CendR mod -2, CRFBP-R2 block 111*, NadD block -10, FAS TE block -8 and Myeloid diff MLP inactive.
Clc1ccc(-c2csc(N3CCOCC3)n2)cc1 was read as NRP1-CendR mod -7, CRFBP-R2 block 77*, NadD block -4, FAS TE block 11 and Myeloid diff MLP inactive.
Screening Cc1ccc(CNC(=O)CSc2n[nH]c(N)n2)cc1 returned NRP1-CendR mod 24*, CRFBP-R2 block 12, NadD block -1, FAS TE block -7 and Myeloid diff MLP inactive.
For CC(=O)c1c(C(C)=O)c(C)n(-c2cccc([N+](=O)[O-])c2)c1C the results were NRP1-CendR mod 4, CRFBP-R2 block -5, NadD block 4, FAS TE block -8 and Myeloid diff MLP inactive.
For Cc1ccsc1C(=O)OCC(=O)c1cc(C)n(C)c1C the results were NRP1-CendR mod -11, CRFBP-R2 block -6, NadD block -1, FAS TE block 0 and Myeloid diff MLP inactive.
CSc1cccc(-n2cc(-c3ccc4c(c3)OCO4)[nH]c2=O)c1 was read as NRP1-CendR mod -16, CRFBP-R2 block -23, NadD block 39*, FAS TE block 8 and Myeloid diff MLP inactive.
Screening CC1CCN(CC(=O)Nc2ccc(Cl)cc2[N+](=O)[O-])CC1 returned NRP1-CendR mod -14, CRFBP-R2 block -11, NadD block -2, FAS TE block 20 and Myeloid diff MLP inactive.
`O=C(NCCc1ccccc1)c1ccc(S(=O)(=O)N2CCCCC2)cc1` gave NRP1-CendR mod 24, CRFBP-R2 block -14, NadD block -3, FAS TE block 2 and Myeloid diff MLP inactive.
`O=C(Nc1cccc2ccccc12)OCc1ccccc1` gave NRP1-CendR mod 3, CRFBP-R2 block 9, NadD block 0, FAS TE block 11 and Myeloid diff MLP inactive.
`COc1ccc(/C=C/C(=O)O)cc1S(=O)(=O)Nc1ccc2c(c1)OCO2` gave NRP1-CendR mod 26*, CRFBP-R2 block 7, NadD block 0, FAS TE block -2 and Myeloid diff MLP inactive.
For C=C(CC[C@@H](O)C(C)(C)O)[C@H]1CC[C@]2(C)[C@@H]1CCC1[C@@]3(C)CCC(=O)C(C)(C)C3CC[C@]12C (stereo partly drawn) the results were NRP1-CendR mod 28*, CRFBP-R2 block -11, NadD block 2, FAS TE block 4 and Myeloid diff MLP inactive.
`C/C(CC(=O)Nc1cccc(F)c1)=N\NC(=O)c1ccncc1` gave NRP1-CendR mod -1, CRFBP-R2 block -3, NadD block -21, FAS TE block -9 and Myeloid diff MLP inactive.
`CC1(C(=O)NCc2ccc3c(c2)OCO3)CCN1C(=O)C1(c2ccc(Cl)cc2)CC1` (stereo not drawn) gave NRP1-CendR mod -3, NadD block -4, FAS TE block 3 and Myeloid diff MLP inactive.
For Nc1nnc(SCc2ccc(F)cc2Cl)s1 the results were NRP1-CendR mod 1, CRFBP-R2 block 58*, NadD block 0, FAS TE block -9 and Myeloid diff MLP inactive.
For O=C(CN1C(=O)NC2(CCCC2)C1=O)Nc1ccc(OC(F)(F)F)cc1 the results were NRP1-CendR mod 1, CRFBP-R2 block -19, NadD block -4, FAS TE block -2 and Myeloid diff MLP inactive.
For Cc1nn(CC(=O)N2CCN(S(=O)(=O)c3ccccc3)CC2)c(C)c1[N+](=O)[O-] the results were NRP1-CendR mod 12, CRFBP-R2 block 44, NadD block -5, FAS TE block -2 and Myeloid diff MLP inactive.
Screening COc1ccc(-n2c(NC(=O)c3ccco3)c(C#N)c3nc4ccccc4nc32)cc1 returned NRP1-CendR mod -45, CRFBP-R2 block -34, NadD block 6, FAS TE block -4 and Myeloid diff MLP active.
`COc1ccc(N2CCN(S(=O)(=O)c3ccc4c(c3)NC(=O)CC(=O)N4)CC2)cc1` gave NRP1-CendR mod 7, CRFBP-R2 block 7, NadD block 3, FAS TE block 12 and Myeloid diff MLP inactive.
Screening COc1ccc([C@@H]2[C@@H]3C(=O)N(C(C)(C)C)C(=O)[C@@H]3[C@]3(CC(C)C)C(=O)N(c4ccccc4)C(=O)N23)cc1 returned NRP1-CendR mod 18, CRFBP-R2 block -15, NadD block -1, FAS TE block 12 and Myeloid diff MLP inactive.
O=C(C[n+]1cccc2ccccc21)c1ccc([N+](=O)[O-])cc1 was read as NRP1-CendR mod 2, CRFBP-R2 block 13, NadD block 3, FAS TE block -7 and Myeloid diff MLP active.
For Cc1[nH]c2c([N+](=O)[O-])cccc2c1C the results were NRP1-CendR mod -3, CRFBP-R2 block -9, NadD block -3, FAS TE block 2 and Myeloid diff MLP inactive.
`CCN1CCN(c2ccc(NC(=O)c3ccc(Cl)c(N4CCCC4=O)c3)cc2)CC1` gave NRP1-CendR mod 2, CRFBP-R2 block 3, NadD block 5, FAS TE block -8 and Myeloid diff MLP inactive.
O=C(NCc1ccccc1)c1cc(C2COCCN2C(=O)c2ccc3c(c2)CCO3)on1 (stereo not drawn) was read as NRP1-CendR mod -1, NadD block -1, FAS TE block -6 and Myeloid diff MLP inactive.
Screening COc1cccc(C2NC(=O)NC(C)=C2C(=O)Nc2ccc(C)cc2)c1OC (stereo not drawn) returned NRP1-CendR mod 8, CRFBP-R2 block 10, NadD block 3, FAS TE block -1 and Myeloid diff MLP active.
`COc1ccc(C(C(=O)Nc2c(C)cccc2C)N2CCN(C)CC2)cc1` (stereo not drawn) gave NRP1-CendR mod 0 and Myeloid diff MLP inactive.
`N#CC(C(=O)NCc1ccccc1)c1nc2ccccc2nc1N1CCCC1` (stereo not drawn) gave NRP1-CendR mod 131, CRFBP-R2 block -40, NadD block 2, FAS TE block -185 and Myeloid diff MLP active.
For COC(=O)C1=C/C=C\CN(C(c2ccccc2)c2ccccc2)/C=C\1C(=O)OC the results were NRP1-CendR mod 5, CRFBP-R2 block 52*, NadD block -2, FAS TE block 9 and Myeloid diff MLP inactive.
